Source: PubChem BioAssay AID1825 (The Scripps Research Institute Molecular Screening Center, 2009)
The whole screen tested about 290,000 compounds, of which about 2,300 (0.79%) were called active. What follows is part of a selection rich in actives, with near analogues and random picks from the rest. Unmarked numbers belong to inactive results. Cut-off read from the data, not from the text of the source: active = inhibition above about 22%; inactive = the rest.

test: IEC-6 cell viability reduction – luminescence, cytotoxicity control for KLF5 inhibitor project, primary screen (AID 1825); settings: IEC-6 cytotoxicity, at 5 µM, active compounds read high;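 note: 0% = plate median of test compound wells and 100% = cytotoxic reference compound wells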

For `S=c1[nH]c(-c2cccs2)cn1-c1ccccc1`, which inhibition is on record?
Its inhibition is -0.4%.

For `O=C(NCCOc1cccnc1)c1ccc(OC2CCN(Cc3ccccn3)CC2)cc1`, which inhibition is on record?
The inhibition was 99.8% (active).

Which inhibition does the source give for `CN1CCC(CN)(N2CCN(c3ccccc3)CC2)CC1` here?
Its inhibition is -4.9%.

For `CC(=O)NC1=NN(C(C)=O)C(C)(c2ccc(Cl)s2)S1` (stereo not given), which inhibition is on record?
Its inhibition is 23.7% (active).

With `COc1ccc(/C=C(\C#N)c2c[nH]c3ccccc23)cc1` as the compound, how does the inhibition read?
Its inhibition is 86.1% (active).

For `Cc1cc(C)n2nc(SCC(N)=O)nc2n1`, which inhibition is on record?
The inhibition was 4.6%.

For `CCOC(=O)c1cc(-c2nnc(-c3cc(OC)c(OC)c(OC)c3)o2)c(C)nc1C`, which inhibition is on record?
The inhibition was -3.1%.

For `CCSc1nnc(-c2cc3c(s2)-c2ccccc2CC3)o1`, which inhibition is on record?
The inhibition was 5.3%.

With `COc1ccc(-n2nnnc2-c2nc3ccccc3s2)cc1` as the compound, how does the inhibition read?
The inhibition was -9%.

For `CCC(C)(C)NC(=O)/C=C/c1cc(OC)c(OC)c(S(=O)(=O)N2CCc3ccccc32)c1`, which inhibition is on record?
The inhibition was -0.4%.

Which inhibition does the source give for `CCC(CC)c1nnc(NC(=O)C2CCN(C(=O)c3ccco3)CC2)s1` here?
The inhibition was -0.9%.

For `O=C(Nc1ccccc1Cl)Nc1cccc2cccnc12`, which inhibition is on record?
Its inhibition is 3.4%.

Which inhibition does the source give for `Cc1[nH]c(C)c(S(=O)(=O)N2CCN(c3cccc(C(F)(F)F)c3)CC2)c1C(=O)N1CCCC1` here?
The inhibition was -1.3%.

With `CCOC(=O)c1c(C)[nH]c(C)c1S(=O)(=O)N(C)CC(=O)Nc1ccccc1C` as the compound, how does the inhibition read?
Its inhibition is -0.8%.

For `Cc1cc(C(=O)NC2CC(C)(C)Cc3c2cnn3-c2ccccc2)n[nH]1` (stereo not given), which inhibition is on record?
The inhibition was 7.1%.

Which inhibition does the source give for `CCCOc1ccccc1C1CC(=O)Nc2cc3c(cc21)OCO3` (stereo not given) here?
The inhibition was 77.5% (active).

Which inhibition does the source give for `Cc1cccc(/C=N/NC(=O)CNc2cccc3ccccc23)n1` here?
Its inhibition is 37.6% (active).

With `CC(C)(C)c1cc2cccnc2n1Cc1cccc(F)c1` as the compound, how does the inhibition read?
Its inhibition is -9.9%.

With `Cc1cc2c(cc1S(=O)(=O)CCC(=O)NCc1ccccc1)OCC(=O)N2` as the compound, how does the inhibition read?
The inhibition was 11%.

For `CCOC(=O)c1cnc(-n2nc(C)cc2C)nc1Nc1cccc(C(C)=O)c1`, which inhibition is on record?
Its inhibition is 1.3%.

With `CCN(CC)CCN1C(=O)C(=O)/C(=C(/O)c2cnn(-c3ccccc3)c2C)C1c1cccs1` (stereo not given) as the compound, how does the inhibition read?
The inhibition was 3.3%.

With `CCOc1cc(C(=O)N2CCc3cc(OC)c(OC)cc3C2)ccc1OC(F)F` as the compound, how does the inhibition read?
Its inhibition is 90% (active).

For `Cc1cc(N/N=C\c2ccc(Br)cc2)nc(-n2nc(C)cc2C)n1`, which inhibition is on record?
Its inhibition is -0.5%.

For `COc1ccccc1/C=C1\SC(=O)N(CCC(=O)N(C)C2CCS(=O)(=O)C2)C1=O` (stereo not given), which inhibition is on record?
The inhibition was -0.8%.

For `COc1ccc(Nc2cc(Cl)ccc2C(=O)O)cn1`, which inhibition is on record?
Its inhibition is -1.3%.

For `CCOc1ccccc1NC(=O)Cn1nnc(C(=O)NCc2cccs2)c1N`, which inhibition is on record?
Its inhibition is 84.2% (active).

For `O=C1C(=O)N(CCCN2CCOCC2)C(c2ccc([N+](=O)[O-])cc2)/C1=C(\O)c1ccc2c(c1)OCCO2` (stereo not given), which inhibition is on record?
The inhibition was -1.8%.

With `CCN1CCN(CCNC(=O)c2ccc(/C=C3/Sc4ccccc4N(Cc4cccc(C)c4)C3=O)cc2)CC1` as the compound, how does the inhibition read?
The inhibition was 7.2%.

Which inhibition does the source give for `O=C(COc1ccc(Cl)cc1)Nc1ccc2oc(=O)ccc2c1` here?
The inhibition was -4.8%.

For `Cc1cc(C(=O)N/N=C\C(Br)=C\c2ccccc2)c(C)o1`, which inhibition is on record?
The inhibition was 11.7%.

For `O=C(Nc1nnc(C2CC2)s1)c1cc(Cl)sc1Cl`, which inhibition is on record?
Its inhibition is 0.1%.

For `COc1ccc2[nH]cc(/C=C(/C#N)S(=O)(=O)c3ccccc3)c2c1`, which inhibition is on record?
The inhibition was -0.2%.

For `Cc1cc(C)c(S(=O)(=O)c2cc(F)ccc2C)c(=O)[nH]1`, which inhibition is on record?
The inhibition was -1.4%.

With `O=C(c1cc2sccc2n1Cc1ccc(F)cc1)N1CCc2ccccc21` as the compound, how does the inhibition read?
The inhibition was 1.8%.

For `Cc1cc(C)nc(SCC(=O)c2ccc(Cl)cc2)n1`, which inhibition is on record?
The inhibition was -2.2%.

For `Cc1cccc(NC(=S)NC(=O)c2ccc(Br)o2)c1`, which inhibition is on record?
The inhibition was 1.6%.

With `CCc1ccccc1NC(=S)Nc1cc(OC)c(NC(=O)C(C)C)cc1OC` as the compound, how does the inhibition read?
Its inhibition is -1.1%.

Which inhibition does the source give for `CC1(C)C(C=C(Cl)Cl)C1C(=O)N(Cc1ccc(Cl)cc1)C1CCS(=O)(=O)C1` (stereo not given) here?
The inhibition was -12.5%.

With `CC(NC(=O)Cn1cc(C(F)(F)F)cc(Cl)c1=O)c1ccccc1` (stereo not given) as the compound, how does the inhibition read?
Its inhibition is 4.4%.

Which inhibition does the source give for `CCOc1ncccc1C(=O)NCCc1ccc(OC)cc1` here?
The inhibition was 22% (active).

With `CCn1c(SCC(=O)NC2=NCCS2)nnc1C(C)NC(=O)c1ccccc1F` (stereo not given) as the compound, how does the inhibition read?
The inhibition was 0.1%.

For `O=C(NCc1ccccc1)C(c1ccco1)N(C(=O)c1csnn1)c1ccccc1F` (stereo not given), which inhibition is on record?
Its inhibition is 0.2%.

With `Cc1ccc(-n2ncc3c2CCCC3NC(=O)c2cnccn2)cc1C` (stereo not given) as the compound, how does the inhibition read?
The inhibition was 3.7%.

Which inhibition does the source give for `COCCNc1cc(-c2ccccc2)nc2cc(-c3cccc(F)c3)nn12` here?
The inhibition was 2.5%.

With `Cc1ccc(S(=O)(=O)C2(S(=O)(=O)c3ccc(C)cc3)CCCC2)cc1` as the compound, how does the inhibition read?
The inhibition was 45.6% (active).

With `COc1ccc(C(=O)c2c(C)c(CCC#N)n3ccccc23)c(OC)c1` as the compound, how does the inhibition read?
The inhibition was -1.3%.

Which inhibition does the source give for `O=C(CSc1nnc2ccc(-c3ccncc3)nn12)N1CCCCC1` here?
Its inhibition is -4.1%.

For `Cn1c(=O)oc2cc(S(=O)(=O)NCCC(=O)NCc3ccccc3Cl)ccc21`, which inhibition is on record?
The inhibition was 0.7%.

Which inhibition does the source give for `Cc1cccc(NC(=O)c2nc(S(=O)(=O)Cc3ccccc3)ncc2Cl)c1` here?
Its inhibition is 88.2% (active).

For `Cc1cccc(N2C(=O)N3[C@H](c4ccc(F)cc4)[C@@H]4C(=O)N(C5CCCCC5)C(=O)[C@@H]4[C@]3(Cc3ccccc3)C2=O)c1`, which inhibition is on record?
The inhibition was -6%.
